Screens as filed in PubChem BioAssay.
Hits are enriched below; roughly 18% of the tested compounds scored in any of these assays.
TDP1 block: qHTS Assay for Inhibitors of Tyrosyl-DNA Phosphodiesterase (TDP1). Tyrosyl-DNA phosphodiesterase 1 (Homo sapiens), Q9NUW8. recombinant TDP1, AlphaScreen DNA substrate cleavage. Potency, µM (titrated, usually from 130 µM), inactives show at the top dose activity change, negative = inhibition, hits mostly inhibitors. 0.28% of 350,000 active. AID 485290, 2010; also: potency is read from the fitted curve at half-maximal effect; nearly all actives have a fitted effect of over 40% in size
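Recombinant E. coli-expressed Tdp1 (1 nM) preincubated with compound 15 min at RT, then 5'-biotin/3'-phosphotyrosine-FITC DNA substrate (15 nM) added for 5 min. AlphaScreen beads (10 ug/ml) added, 10 min RT; tyrosine-FITC cleavage read as signal loss.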
IL-1B inflam inh: qHTS for Inhibitors of Inflammasome Signaling: IL-1-beta AlphaLISA Primary Screen. 4.7% of 360,000 active. AID 743279, 2014. THP-1 LPS/ATP IL-1B secretion, AlphaLISA, 16 h; stronger effect = lower value. activity change, % at 57.5 µM; in the data active = activity change below about -50%; inconclusive = mostly about -30% to -49%
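THP-1 cells pretreated 1 hr with compounds (up to 57.5 uM final), then stimulated with LPS (250 ng/mL final) plus ATP (1.25 mM final); secreted IL-1B measured by AlphaLISA after 16 hr, decreased signal indicating inhibition.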
CtBP-E1A blk: qHTS Assay for Inhibitors of the CtBP/E1A Interaction | AlphaScreen GST-E1A/His-CtBP binding, 1536-well; stronger effect = lower value | AID 651724, 2012 | activity change, % (test concentration not listed) | CtBP / adenovirus E1A interaction (AlphaScreen) | 0.49% of 340,000 active; in the data active = activity change below about -65%; inconclusive = mostly about -30% to -63%
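AlphaScreen with 125 nM GST-E1A and 125 nM His-CtBP (5X stocks) in Tris pH 8.0, 300 mM NaCl, BSA, Tween 20, TCEP. Compounds preincubated 2 h at 37 deg C, then glutathione donor/nickel acceptor beads added for 1 h at 37 deg C in dark.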
Six1-Eya2 blk: qHTS Assay for Inhibitors of the Six1/Eya2 Interaction | Homeobox protein SIX1 (Homo sapiens) + Protein phosphatase EYA2 (Homo sapiens), … | AlphaScreen GST-Six1/His-Eya2 binding, biochemical; stronger effect = lower value | 0.56% of 360,000 active | activity change, % (no concentration beside the values); in the data active = activity change below about -65%; inconclusive = mostly about -30% to -63%
Target sequence (O00167 whole entry, looked up): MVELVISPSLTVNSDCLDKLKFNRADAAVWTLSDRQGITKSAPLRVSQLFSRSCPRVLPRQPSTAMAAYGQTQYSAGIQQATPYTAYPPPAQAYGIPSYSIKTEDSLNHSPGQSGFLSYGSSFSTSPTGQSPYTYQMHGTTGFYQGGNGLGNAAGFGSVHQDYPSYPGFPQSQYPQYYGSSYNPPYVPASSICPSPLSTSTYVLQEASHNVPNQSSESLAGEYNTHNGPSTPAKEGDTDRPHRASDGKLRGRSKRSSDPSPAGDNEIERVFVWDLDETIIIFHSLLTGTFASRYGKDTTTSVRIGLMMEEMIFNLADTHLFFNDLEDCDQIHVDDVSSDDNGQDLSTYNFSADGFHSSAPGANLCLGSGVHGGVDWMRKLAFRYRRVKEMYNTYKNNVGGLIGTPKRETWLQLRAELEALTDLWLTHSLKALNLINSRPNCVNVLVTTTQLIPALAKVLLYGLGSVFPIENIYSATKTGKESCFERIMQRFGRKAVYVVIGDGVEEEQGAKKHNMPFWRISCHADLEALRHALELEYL
Target sequence (Q15475 whole entry, looked up): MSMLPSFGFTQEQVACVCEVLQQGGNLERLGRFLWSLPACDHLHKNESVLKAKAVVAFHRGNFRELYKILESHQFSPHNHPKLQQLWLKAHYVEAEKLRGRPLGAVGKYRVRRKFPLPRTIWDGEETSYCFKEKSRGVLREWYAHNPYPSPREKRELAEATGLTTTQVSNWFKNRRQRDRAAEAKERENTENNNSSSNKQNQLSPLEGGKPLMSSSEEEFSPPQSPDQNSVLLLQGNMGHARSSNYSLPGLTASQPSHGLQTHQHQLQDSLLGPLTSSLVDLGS
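Compounds are tested against tagged Six1 and Eya2 proteins bridged by glutathione donor and nickel acceptor beads; after a one-hour incubation at 37 °C without light, AlphaScreen emission is recorded.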
TDP1 cell noCPT: qHTS for Inhibitors of human tyrosyl-DNA phosphodiesterase 1 (TDP1): qHTS in cells in absence of CPT. DT40 Tdp1-/- hTDP1 cells, no CPT, ATP luminescence, 48 h. Potency, µM (titrated, usually from 46.2 µM), for the others: at the highest dose activity change, negative = growth inhibition, usual class: inhibitors. 15% of 420,000 active. AID 686978, 2013; also: potency is read from the fitted curve at half-maximal effect; nearly all actives have a fitted effect of over 55% in size
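Camptothecin absent (DMSO only). Human TDP1-complemented DT40 knockout cells, 400 cells/well, 37 °C for minimum 48 hr; ATP measured via CellTiter-Glo, 30 min dark incubation, luminescence.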
TDP1 cell CPT: qHTS for Inhibitors of human tyrosyl-DNA phosphodiesterase 1 (TDP1): qHTS in cells in presence of CPT. chicken DT40 Tdp1-/-;hTDP1 cells + 20 nM CPT, ATP luminescence, 48 h. 12% of 420,000 active. Potency, µM (highest dose often 46.2 µM), for the others: at the highest dose activity change, negative = growth inhibition, actives largely listed as inhibitors; also: potency is read from the fitted curve at half-maximal effect; nearly all actives have a fitted effect of over 55% in size
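Chicken DT40 Tdp1-/- cells complemented with human TDP1, 400 cells/well, exposed to compounds plus 20 nM camptothecin for at least 48 h at 37 C; viability read as ATP content by CellTiter-Glo luminescence.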
* hit, by the source's call; ? = inconclusive; nt = no result shown; [ ] = remark or other dose. Unless noted, calls follow the shape of the dose curve; as a rule, active = well fitted curve in the direction sought with a large enough effect; inconclusive = small, poorly fitted or top-dose-only effect, or another doubt; inactive = no such curve, though single readings can be large; an effect the other way counts as inactive or inconclusive. % is scaled to controls: 0 for no effect and ±100 for the full control effect.

SMILES	TDP1 block	IL-1B inflam inh	CtBP-E1A blk	Six1-Eya2 blk	TDP1 cell noCPT	TDP1 cell CPT
OCCNNC(=S)NC1CC2C=CC1C2 (configuration not stated)	6%	-4	-2	-16	2%	-1%
COCCCc1cc(F)c(S(=O)(=O)N2CCN(S(=O)(=O)c3ccc4c(c3)OCCO4)CC2)cc1F	1%	nt	nt	nt	nt	nt
Cc1cc(C)c(-c2cc(NC(=O)CSc3nncn3C)n(-c3ccccc3)n2)cc1C	2%	-13	-1	-8	21µM*	18µM*
O=C1c2ccccc2C(=O)N1c1ccc(S(=O)(=O)N2CCCCC2)cc1	nt	-9	-6	5	6%	5%
O=C(Nc1ccc(F)cc1)Nc1cc(S(=O)(=O)N2CCOCC2)ccc1N1CCCC1	-5%	5	9	2	-4%	10%
Cc1ccc(C)c(OCC(=O)N(Cc2ccccc2)c2c(N)n(Cc3ccccc3)c(=O)[nH]c2=O)c1	nt	7	7	7	-3%	-17%
COc1ccc(-c2noc(CSc3nnc(C)n3-c3ccc(C)c(C)c3)n2)c(OC)c1	2%	nt	nt	nt	18µM*	?
COc1cc(/C=N/Nc2nc(Nc3ccccc3)nc(N3CCOCC3)n2)ccc1OC(=O)c1ccco1	6%	?	-12	-9	4.1µM*	7.3µM*
COc1cc(NC(=O)c2sc3ncn(CC(=O)N4CCCCC4C)c(=O)c3c2C)cc(OC)c1OC (configuration not stated)	nt	-11	5	-1	12µM*	?
Cn1cccc1-c1nc2ccc([N+](=O)[O-])cc2[nH]1	nt	-16	-25	3	?	-1%
O=C(Nc1ccncc1)c1cc(-c2ccccn2)nc2ccccc12	?	53	-3	3	-18%	12%
Cc1ccc(NCC(=O)N=Nc2c(O)n(C)c3ccccc23)cc1	10%	-11	-14	-20	-10%	-19%
Cc1cc(C)cc(C(=O)NCCc2sc(-c3ccc(F)cc3)nc2C)c1	6%	nt	nt	nt	21µM*	13µM*
COc1ccc(/C=N/NC(=O)c2cc(C(C)(C)C)[nH]n2)cc1COc1ccc(F)cc1F	7%	-77*	10	-14	23µM*	?
COc1ccccc1NC(=O)CN(C)S(=O)(=O)c1cccc2cccnc12	3%	-19	nt	0	18µM*	36%
CC[C@]12c3[nH]c4ccccc4c3CCN1C(=O)C(CC(=O)NCc1ccco1)C[C@@H]2C(=O)N1CCN(C(=O)C2CC2)CC1 (some centres not stated)	1%	1	0	4	-4%	-4%
CCn1c(N2CCN(S(=O)(=O)c3ccc(F)cc3)CC2)nc2ccccc21	4%	-59*	-10	-8	15µM*	?
COc1ccc(F)c(CN2CCN(CCc3ccccc3)C(CCO)C2)c1 (configuration not stated)	nt	-2	-13	15	-14%	-13%
COc1ccc(-c2cc(C(=O)Nc3ccccc3O)c3ccccc3n2)cc1OC	5%	21	-3	2	?	-30%
CCC(=O)N1CCc2cc(S(=O)(=O)CCC(=O)Nc3ccc(C)cn3)ccc21	3%	-1	0	-1	14%	-17%
Cc1cc([N+](=O)[O-])nn1CC(=O)N1CCCc2ccccc21	5%	68	3	7	-20%	1%
COc1ccc(CCNC(=O)c2oc(=O)c3ccccc3c2-c2ccccc2)cc1OC	5%	nt	nt	nt	?	?
CC1(C)N=C(SCC(=O)Nc2ccc(Cl)cc2)C(c2ccc(Cl)cc2)=N1	6%	-109*	-10	1	18µM*	?
CNC(=S)NNC(=O)CNc1ccc(C)c(Cl)c1	-3%	8	nt	-2	-4%	-2%
Cc1ccnc2c(N)cccc12	nt	nt	nt	nt	13µM*	?
SMILES	TDP1 block	IL-1B inflam inh	CtBP-E1A blk	Six1-Eya2 blk	TDP1 cell noCPT	TDP1 cell CPT
COc1ccc2[nH]c(=O)c(CNc3ccc(C)cc3C)cc2c1	nt	-13	-16	1	21µM*	5.8µM*
CCOC1C(=O)NC(=O)N1Cc1ccccc1 (configuration not stated)	nt	27	1	4	0%	24%
CC(=O)/C(=N/Nc1ccccc1C)N1CCOCC1	8%	14	-11	4	21µM*	8.2µM*
CCOC(=O)c1ccc(NC(=O)C2Cc3ccccc3CN2S(=O)(=O)c2ccc(Cl)cc2)cc1 (configuration not stated)	-4%	nt	nt	nt	16µM*	?
COc1ccc(CCn2c(=S)[nH]c3cc(C(=O)N4CCOCC4)ccc3c2=O)cc1OC	-3%	42	2	-5	18µM*	?
Cc1ccc(C)c(NC(=O)c2ccc3nc(CCc4ccccc4)oc3c2)c1	-3%	nt	nt	nt	-30%	-19%
COC(=O)c1ccc(C2c3c(-c4ccccc4O)n[nH]c3C(=O)N2Cc2cccnc2)cc1 (configuration not stated)	7%	nt	nt	nt	?	?
CCNC(=S)Nc1ccc(Cl)c([N+](=O)[O-])c1	-1%	-89*	0	-21	?	-16%
COc1ccc(C2c3cc4c(cc3OC(NNC(N)=O)C2C)OCO4)cc1 (configuration not stated)	nt	16	-7	-9	?	?
CCNc1ccc(C(=O)N/N=C/c2c(C)nn(-c3ccccc3)c2N2CCCC2)cc1[N+](=O)[O-]	3%	18	-17	-4	?	18µM*
O=C(N/N=C/c1ccc(Br)s1)c1ccc([N+](=O)[O-])cc1	-10%	-4	1	6	2.6µM*	?
Cc1cccc(N2C(=O)CC(SC(=Nc3ccccc3)Nc3ccccc3)C2=O)c1 (configuration not stated)	5%	-22	-1	-7	?	?
CCc1noc(C)c1C(=O)Nc1nc(-c2ccc(OC)c(OC)c2)cs1	nt	?	-2	-15	?	?
COc1ccc2c(c1OC)C(=O)OC2Nc1nc(-c2cc3cc(Br)ccc3oc2=O)cs1 (configuration not stated)	nt	-56*	21	3	?	?
